In the library only some 18% were active in any assay of this set; here they are far more common.
CtBP-E1A inh = blocks the CtBP interaction with E1A; activity change, % (test concentration not listed); AlphaScreen GST-E1A/His-CtBP binding, 1536-well; hits give low values; 340,000 tested, 0.49% active; in the data active means activity change below about -65%; inconclusive means mostly about -30% to -63%
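Homogeneous bead-based format: GST-tagged E1A captured on glutathione donor beads, His-tagged CtBP on nickel acceptor beads; compounds precede bead addition by 2 h at 37 °C.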
TDP1 inh = blocks human tyrosyl-DNA phosphodiesterase 1; Q9NUW8; Potency, µM (titrated, usually from 130 µM), for inactives: top-dose activity change, negative = inhibition, usual class: inhibitors; 350,000 tested, 0.28% active; recombinant TDP1, AlphaScreen DNA substrate cleavage; further: potency means the concentration at half of the fitted maximal effect; nearly all actives have a fitted effect of over 40% in size
Target sequence (Q9NUW8 whole entry, looked up): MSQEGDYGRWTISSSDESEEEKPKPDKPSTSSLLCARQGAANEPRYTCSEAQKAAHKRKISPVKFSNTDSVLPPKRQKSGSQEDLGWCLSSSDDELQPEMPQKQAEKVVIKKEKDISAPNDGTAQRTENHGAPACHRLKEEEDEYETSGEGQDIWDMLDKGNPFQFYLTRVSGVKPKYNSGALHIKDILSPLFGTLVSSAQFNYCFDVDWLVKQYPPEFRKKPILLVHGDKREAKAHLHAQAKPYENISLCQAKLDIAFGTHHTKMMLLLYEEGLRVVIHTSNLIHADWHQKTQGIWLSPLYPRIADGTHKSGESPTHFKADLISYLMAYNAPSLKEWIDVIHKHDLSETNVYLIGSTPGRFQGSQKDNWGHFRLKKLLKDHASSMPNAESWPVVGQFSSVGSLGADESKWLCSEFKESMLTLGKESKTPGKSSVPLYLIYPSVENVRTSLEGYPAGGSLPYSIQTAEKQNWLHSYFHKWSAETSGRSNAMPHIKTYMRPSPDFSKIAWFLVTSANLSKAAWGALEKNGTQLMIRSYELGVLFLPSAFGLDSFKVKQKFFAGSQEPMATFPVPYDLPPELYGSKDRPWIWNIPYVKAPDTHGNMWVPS
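Steps: enzyme plus compound, 15 min RT; add biotin/phosphotyrosine-FITC oligonucleotide (15 nM final), react 5 min; add donor/acceptor beads (10 ug/ml final), 10 min; read AlphaScreen. Tdp1 at 1 nM final.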
TDP1 cell noCPT = qHTS for Inhibitors of human tyrosyl-DNA phosphodiesterase 1 (TDP1): qHTS in cells in absence of CPT | DT40 Tdp1-/- hTDP1 cells, no CPT, ATP luminescence, 48 h | Potency, µM (top dose mostly 46.2 µM), for the others: top-dose activity change, negative = growth inhibition, hits mostly inhibitors | 420,000 tested, 15% active; further: potency means the concentration at half of the fitted maximal effect; nearly all actives have a fitted effect of over 55% in size
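A cellular qHTS used chicken DT40 cells lacking endogenous Tdp1 but carrying stably transfected human TDP1. Compounds were applied without camptothecin, and cell growth kinetics were judged by ATP-dependent luminescence after ≥48 hr.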
Six1-Eya2 inh = Six1/Eya2 interaction inhibition. activity change, % (test concentration not listed). AlphaScreen GST-Six1/His-Eya2 binding, biochemical; hits give low values. 360,000 tested, 0.56% active; in the data active means activity change below about -65%; inconclusive means mostly about -30% to -63%
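GST-Six1 + His-Eya2 (5X stock: 250/500 nM); Tris pH 8.0, 300 mM NaCl, 0.05% BSA, 0.02% Tween 20; GSH donor/Ni acceptor beads; 1 h 37 °C dark; AlphaScreen readout.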
TDP1 cell CPT = DT40-hTDP1 cell growth loss with CPT; chicken DT40 Tdp1-/-;hTDP1 cells + 20 nM CPT, ATP luminescence, 48 h; Potency, µM (highest dose often 46.2 µM), inactives show at the top dose activity change, negative = growth inhibition, usual class: inhibitors; 420,000 tested, 12% active; further: potency means the concentration at half of the fitted maximal effect; nearly all actives have a fitted effect of over 55% in size
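Cell growth measured by CellTiter-Glo luminescence after a minimum 48 h, 37 C compound exposure with 20 nM CPT in Tdp1-knockout DT40 cells stably expressing hTDP1, seeded 400/well; qHTS titration format.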
IL1B secr inh = inflammasome signaling inhibition, IL-1 beta readout; THP-1 LPS/ATP IL-1B secretion, AlphaLISA, 16 h; hits give low values; activity change, % at 57.5 µM; 360,000 tested, 4.7% active; AID 743279; in the data active means activity change below about -50%; inconclusive means mostly about -30% to -49%
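THP-1 cells pretreated 1 hr with compounds (up to 57.5 uM final), then stimulated with LPS (250 ng/mL final) plus ATP (1.25 mM final); secreted IL-1B measured by AlphaLISA after 16 hr, decreased signal indicating inhibition.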
Numbers without * were called inactive; ! = not active in a repeat; [ ] = remark or other dose. Unless noted, the call rests on the fitted dose curve; in most records, active means well fitted curve in the direction sought with a large enough effect; inconclusive means small, poorly fitted or top-dose-only effect, or another doubt; inactive means no such curve, though single readings can be large; an effect the other way counts as inactive or inconclusive. On the % scale 0 is the no-effect control and ±100 the full control effect.

What do the screens show for `COC1CCC2(C)C(=CCC3C4CC(O)CC4(C)CCC32)C1` (configuration not stated)?
CtBP-E1A inh: 21; TDP1 cell noCPT: 21µM*; Six1-Eya2 inh: -1; TDP1 cell CPT: 21µM*; IL1B secr inh: 6

What do the screens show for `N#CCCN(Cc1cccnc1)S(=O)(=O)c1ccc(S(=O)(=O)NC2CCCCC2)cc1`?
CtBP-E1A inh: -1; TDP1 inh: 5%; TDP1 cell noCPT: inconclusive; Six1-Eya2 inh: 2; TDP1 cell CPT: -23%; IL1B secr inh: 1

How did CCOC(=O)c1c(C)c(-c2ccccc2)n(CC(=O)NCCCN(CC)CC)c1C do in these assays?
TDP1 inh: 1%; TDP1 cell noCPT: inconclusive; Six1-Eya2 inh: -7; TDP1 cell CPT: -17%; IL1B secr inh: -11

What do the screens show for `Cc1ccc(SCC(=O)Nc2cc(C)on2)cc1`?
CtBP-E1A inh: 6; TDP1 inh: 3%; TDP1 cell noCPT: -2%; Six1-Eya2 inh: 3; TDP1 cell CPT: inconclusive; IL1B secr inh: 26

How did CCOc1cc(N2CCOCC2)c(OCC)cc1NC(=O)c1[nH]c(C)c(C(C)=O)c1C do in these assays?
TDP1 inh: -6%; TDP1 cell noCPT: 5.8µM*; Six1-Eya2 inh: -6; TDP1 cell CPT: 8.2µM*; IL1B secr inh: 18

How did COc1cc(O)c(C(CCN2CCOCC2)c2ccc(N(C)C)cc2)c(OC)c1 (configuration not stated) do in these assays?
CtBP-E1A inh: -27; TDP1 inh: 21%; TDP1 cell noCPT: inconclusive; Six1-Eya2 inh: inconclusive; TDP1 cell CPT: 15µM*; IL1B secr inh: -13

How did CC(C)C(=O)Nc1nc(-c2ccc3c(c2)CCN3C(=O)C2CC2)cs1 do in these assays?
CtBP-E1A inh: -6; TDP1 inh: 5%[0.0935 µM]; TDP1 cell noCPT: 13µM*; Six1-Eya2 inh: -1; TDP1 cell CPT: 12µM*; IL1B secr inh: -12

Results for CC(C)CC(NC(=O)CCC(=O)OCC(=O)[C@@]1(O)CCC2[C@@H]3CCC4=CC(=O)C=C[C@]4(C)C3[C@@H](O)C[C@@]21C)C(=O)O (some centres not stated) ?
TDP1 cell noCPT: -18%; Six1-Eya2 inh: -6; TDP1 cell CPT: -25%; IL1B secr inh: inconclusive

What do the screens show for `NS(=O)(=O)c1ccc(NC(=O)CSc2nc3ccccc3n2-c2ccccc2)cc1`?
CtBP-E1A inh: -12; TDP1 inh: 8%; TDP1 cell noCPT: inconclusive; Six1-Eya2 inh: -6; TDP1 cell CPT: inconclusive; IL1B secr inh: -10

How did C=CCN(c1ccc(C(=O)N2CCCC2)cc1)S(C)(=O)=O do in these assays?
CtBP-E1A inh: 0; TDP1 inh: 1%; TDP1 cell noCPT: -2%; Six1-Eya2 inh: 3; TDP1 cell CPT: 4%; IL1B secr inh: 19

How did COc1cc2ccccc2cc1C(=O)N/N=C/c1ccc2c(c1)OCO2 do in these assays?
CtBP-E1A inh: -5; TDP1 inh: 5%; TDP1 cell noCPT: 2.6µM*; Six1-Eya2 inh: -7; TDP1 cell CPT: 4.6µM*; IL1B secr inh: 51

Results for O=C(Cn1c(-c2ccccc2)noc1=O)Nc1ccc(S(=O)(=O)N2CCOCC2)cc1 ?
CtBP-E1A inh: 4; TDP1 inh: 4%; TDP1 cell noCPT: -6%; Six1-Eya2 inh: 3; TDP1 cell CPT: 4%; IL1B secr inh: -3

Results for O=C(Cc1csc(Nc2nc(=S)[nH]c3ccccc23)n1)NCc1ccc(Cl)cc1 ?
CtBP-E1A inh: 3; TDP1 inh: 4%; TDP1 cell noCPT: inconclusive; Six1-Eya2 inh: -4; TDP1 cell CPT: inconclusive; IL1B secr inh: 24

What do the screens show for `O=C(Nc1ccc(O)cc1)c1cccc(S(=O)(=O)N2CCOCC2)c1`?
TDP1 inh: 4%[12.3 µM]; TDP1 cell noCPT: -12%; TDP1 cell CPT: 5%

What do the screens show for `COCCN(CCOC)C(=S)Nc1cc(S(=O)(=O)N(C)C)ccc1C`?
CtBP-E1A inh: -9; TDP1 inh: 1%; TDP1 cell noCPT: -16%; Six1-Eya2 inh: 7; TDP1 cell CPT: -2%; IL1B secr inh: 11

How did Clc1cc(Cl)c(OCC#CI)cc1Cl do in these assays?
TDP1 cell noCPT: 1.9µM*; TDP1 cell CPT: 1.7µM*

Results for CCC(=O)N(CC(=O)Nc1sc(C)c(C)c1C(N)=O)Cc1ccc(F)cc1 ?
CtBP-E1A inh: 1; TDP1 inh: -2%; TDP1 cell noCPT: 15µM*; Six1-Eya2 inh: -2; TDP1 cell CPT: 21µM*; IL1B secr inh: 8

What do the screens show for `O=C(COC(=O)/C=C/c1ccco1)Nc1ncc(C(F)(F)F)cc1Cl`?
CtBP-E1A inh: -2; TDP1 inh: 13µM*; TDP1 cell noCPT: inconclusive; Six1-Eya2 inh: -14; TDP1 cell CPT: -8%; IL1B secr inh: 18

How did O=C(CCC(=O)Nc1cccc([N+](=O)[O-])c1)N/N=C/c1cccs1 do in these assays?
CtBP-E1A inh: -12; TDP1 inh: -16%; TDP1 cell noCPT: 4%; Six1-Eya2 inh: -3; TDP1 cell CPT: -6%; IL1B secr inh: 21

Results for CC(C)(C)OC(=O)N1CCC(c2c(C(=O)N3CCN(c4ncccn4)CC3)cnn2-c2ccc(F)cc2F)CC1 ?
TDP1 inh: 1%; TDP1 cell noCPT: inconclusive; TDP1 cell CPT: inconclusive

What do the screens show for `Cc1nc(NC(=O)c2cc3c(s2)CCCCC3)sc1C(=O)N(C)C`?
CtBP-E1A inh: -5; TDP1 inh: 0%; TDP1 cell noCPT: inconclusive; Six1-Eya2 inh: -1; TDP1 cell CPT: inconclusive; IL1B secr inh: -53*

How did COCCCC/C(=N\OCCN)c1ccc(C(F)(F)F)cc1 do in these assays?
CtBP-E1A inh: 5; TDP1 inh: 3%; TDP1 cell noCPT: 21µM*; Six1-Eya2 inh: 0; TDP1 cell CPT: 13µM*!; IL1B secr inh: -51*!

How did Cc1cc(C(F)F)n2nc(C(=O)Nc3ccc(S(=O)(=O)N4CCCCCC4)cc3)nc2n1 do in these assays?
CtBP-E1A inh: -11; TDP1 cell noCPT: -29%; Six1-Eya2 inh: -6; TDP1 cell CPT: -11%; IL1B secr inh: -19

How did CN(CCNC(=O)Cn1c(=O)sc2ccccc21)Cc1ccccc1 do in these assays?
CtBP-E1A inh: 0; TDP1 inh: 0%; TDP1 cell noCPT: -30%; Six1-Eya2 inh: 0; TDP1 cell CPT: inconclusive; IL1B secr inh: -30

How did Cc1ccc2[nH]c3nc(NN)nnc3c2c1 do in these assays?
CtBP-E1A inh: inconclusive; TDP1 inh: 3%; TDP1 cell noCPT: inconclusive; Six1-Eya2 inh: inconclusive; TDP1 cell CPT: 23µM*; IL1B secr inh: 20

What do the screens show for `COc1ccc2c(c1)c1nc3ccccc3nc1n2CCn1c(=O)oc2ccccc21`?
CtBP-E1A inh: 0; TDP1 inh: 1%; TDP1 cell noCPT: inconclusive; Six1-Eya2 inh: 21; TDP1 cell CPT: inconclusive; IL1B secr inh: 11
